This passage reports inhibition results from PubChem BioAssay AID588497 (NMMLSC, 2011).

One may read the inhibition as the relative decrease from the control value, in per cent.

Structures are written as SMILES. Out of some 360,000 compounds screened, about 780 (0.22%) were called active. About 4% were inconclusive and are not listed. This is one part of a sample in which actives are shown more often than they occur. No stated cut-off is given here; in the data, active means inhibition above about 35% (passing the limit was not always enough); inconclusive means no clear call, values can overlap the other calls.

In the assay the test system is Botulinum neurotoxin type F light chain protease (Clostridium botulinum). Description: BoNT/F light chain protease inhibitors, primary screen, biochemical, flow cytometry, MLPCN library (AID 588497). Further: plate controls were buffer without enzyme for full effect and enzyme alone for no effect. The note with it: Multiplex microsphere protease cleavage assay, at 10 µM, stronger effect = higher value. (A flow cytometer gives signals particle by particle.)
With `Cc1cc(=O)oc2c3c(cc(OCC(=O)NCC(O)c4ccccc4)c12)OC(C)(C)CC3` (centres undefined), the inhibition is -2% (inactive).

Regarding `O=S(=O)(NC1CCCCC1N1CCCCC1)c1ccc(Cl)cc1` (centres undefined), the inhibition was 24.7% (inactive). As for `CCCCN(C=O)c1c(CC)nc2c(OCCC3CCCCC3)cccn12`, the inhibition was -1.8% (inactive). Next, `NNC(=O)CNC(c1ccccc1)c1cc(Cl)ccc1NC(=O)c1ccccc1` (centres undefined): 43.2% (active); `Cc1nc2c(OCc3ccc(Cl)cc3Cl)cccn2c1N(C)CC1CC1`: -6% (inactive); `Cc1cc(C)c(S(=O)(=O)NN=C2c3ccccc3[C@H]3Cc4csc[n+]4[C@@H]23)c(C)c1`: -7.5% (inactive).

In the case of `CCc1nc2ccc(C(=O)NCc3ccc(OC)cc3)cn2c1N(CC)Cc1cccc(Br)c1`, the inhibition was -5.2% (inactive). Turning to `C=CCN(CC=C)S(=O)(=O)c1ccc(C(=O)Nc2nc3c(s2)CCc2ccccc2-3)cc1`, the inhibition is -8.2% (inactive). For the compound `COC(=O)c1sccc1NC(=O)CCC1CCCC1`, the inhibition is 1.8% (inactive).

On to `CCc1nc2c(OCc3ccc(C(F)(F)F)cc3)cccn2c1N(C)C(=O)CC(C)C`, for which the inhibition was 0.4% (inactive). Next, `CCc1ccc(OC2(C)CCN(CCOc3ccc(C)cc3)C2)cc1` (centres undefined): -9.6% (inactive); `Cc1cccc(-c2cnc(C(O)c3ccc4ccccc4c3)[nH]2)c1` (centres undefined): -3.1% (inactive).

Take `CCc1nc2c(OCCC3CCCCC3)cccn2c1N(C)C(=O)c1ccco1`: the inhibition is 1.8% (inactive). Next, `Cc1ccc(NC(=O)c2ccco2)cc1`: -6% (inactive); `CNS(=O)(=O)c1cccc(C(=O)NC2CCCc3ccccc32)c1` (centres undefined): 2.8% (inactive). Next, `CCCCCc1c(C)nc(N2CCN(Cc3ccc4c(c3)OCO4)CC2)[nH]c1=O`: 39.2% (active); `CN(C)C1CN(Cc2cn(Cc3ccccc3)nn2)S(=O)(=O)C1` (centres undefined): -1.7% (inactive); `O=C1Nc2ccccc2NC(c2ccc3c(c2)OCO3)=C1N(Cc1ccc(F)cc1)C(=O)c1ccco1`: -0.6% (inactive). On to `O=C(Nc1nnc(CCc2ccccc2)s1)C1CCCO1` (centres undefined), for which the inhibition is 37% (active).

With `CCOc1ccc(NC(=O)CC(Cc2ccc(Cl)cc2)C(=O)O)cc1` (centres undefined), the inhibition was 42.9% (active). Next, `O=C(Nc1nnc(C2CC2)s1)c1ccccn1`: -19.8% (inactive); `CC(C)C[C@@H](COCc1ccc(Cl)cc1)N1CCN(C(=O)c2ccc(Cl)cc2Cl)CCC1=O`: -2.4% (inactive). Next, `COc1ccc(/C=C/C(=O)c2c(O)cc(OC)cc2OC)cc1`: -3.2% (inactive); `COc1ccc(CNC(=O)CN(c2ccc(OC)c(Cl)c2)S(=O)(=O)c2ccc(C)cc2)cc1`: -6.9% (inactive); `CCOc1ccc(NC(=O)CC2NCCNC2=O)cc1` (centres undefined): -3.7% (inactive). Take `O=C1NC[C@H](Cc2ccc(O)cc2)N(C[C@H]2CCCN2C[C@H](Cc2ccccc2)N2C[C@H](Cc3ccccc3)N(CCc3ccccc3)C(=O)C2=O)C1=O`: the inhibition was -3.4% (inactive). With `COc1nc(NC2CCCCC2)nc(N2CCCCCC2)n1`, the inhibition was 8.2% (inactive). Take `Fc1cccc(Cc2c(-c3ccc(Cl)cc3)nc3ccc(Cl)cn23)c1`: the inhibition was -6% (inactive).

With `CN(C(=O)C1CCOC1)c1nnc(-c2cccnc2)s1` (centres undefined), the inhibition is 6.9% (inactive). Next, `O=S(=O)(NC1CCCCC1N1CCC(O)CC1)c1ccc(Cl)cc1` (centres undefined): 110% (active); `CC1(Cc2ccccc2C#N)C(=O)Nc2ccc(-c3ccc4[nH]ccc4c3)cc21` (centres undefined): -3.4% (inactive).

On to `CCOC(=O)C(C)n1cnc2c(nnn2-c2cccc(OC)c2)c1=O` (centres undefined), for which the inhibition is 18.5% (inactive). Next, `CN(C)C(=O)c1cccc(-c2cnc3sc(NCc4ccc5c(c4)OCO5)nn23)c1`: -7.5% (inactive). Next, `CC1(C)CC(=O)C=C(N2CCCC2)C1`: 43.8% (active). Take `Cc1ccc2[nH]cc(CCNC(=O)C3CCCCC3)c2c1`: the inhibition is 50% (active). Next, `CCCCCc1c(-c2cccc(Br)c2)ncn1CCc1ccccc1OC`: -6.3% (inactive); `CC(=O)Nc1cc(-c2ccc(N3CCN(C)CC3)cc2)cn2c(-c3ccc(F)cc3)cnc12`: -13.3% (inactive). `CCC/C(C)=N\Nc1nc2c(c(=O)n(C)c(=O)n2C)n1C`: the inhibition was 46.4% (active). As to `CCC(c1nnnn1-c1ccc2c(c1)OCCO2)N1CCN(c2ccc(C(F)(F)F)cn2)CC1` (centres undefined), the inhibition was 6.4% (inactive). As for `COc1ccc(Br)c(Cn2c(C)c(C(=O)NCc3cccs3)sc2=O)c1`, the inhibition is 3.6% (inactive). Next, `CCCn1nnc2sc3c(c2c1=O)CCC(C)C3` (centres undefined): -1.8% (inactive); `Nc1nc2c(Br)ccc(Br)c2cc1C(=O)NCCc1ccccc1`: -1% (inactive). Consider `O=C(CCC(=O)N1CCN(S(=O)(=O)c2ccccc2)CC1)NC1CCCc2ccccc21` (centres undefined), for which the inhibition was 7.9% (inactive). As for `CCOCCC(=O)Nc1ccc2c(c1)c(=O)n(C)n2-c1ccc2ccccc2c1`, the inhibition was -6% (inactive). On to `c1ccc(Cc2c(-c3ccco3)nc3c4ccccc4ccn23)cc1`, for which the inhibition was 4.5% (inactive). Next, `COc1cc(F)ccc1-c1cc(C(=O)NCC2CCCCC2)[nH]n1`: -7.3% (inactive).

With `Cc1ccc2[nH]cc(CCNC(=O)c3ccc([N+](=O)[O-])cc3)c2c1`, the inhibition is -0.3% (inactive).

For `Cc1ccc(C(=O)COc2cccc(NC(=O)c3ccco3)c2)cc1`, the inhibition was 44.6% (active). Next, `CC(NCC(=O)Nc1cc(Cl)cc(Cl)c1)c1ccccc1` (centres undefined): 2.2% (inactive); `CCOc1ccc(/C=C(/C#N)c2nnc(N3CCOCC3)n2-c2ccccc2)cc1OC`: -9.5% (inactive). Turning to `C=C1C(=O)OC2C1CCC(C)=CCCC1(C)OC21` (centres undefined), the inhibition is -2.6% (inactive). Next, `COc1ccccc1-c1cnn2c(N3CCOCC3)cc(C)nc12`: 38.5% (active); `O=C(Cc1ccccc1[N+](=O)[O-])N1CCN(Cc2ccc3c(c2)OCO3)CC1`: -12.3% (inactive). Next, `OC(c1ccc(Cl)c(F)c1)c1ncc(-c2ccccc2Cl)[nH]1` (centres undefined): -8.1% (inactive).

Regarding `COc1ccc(-c2cc(NC=O)c3ncc(-c4cc(OC)c(OC)c(OC)c4)n3c2)c(OC)c1`, the inhibition was -7.7% (inactive). Next, `COc1ccc(CC(N)c2csc(NC(=O)NC(c3ccccc3)c3ccccc3)n2)cc1` (centres undefined): -27.6% (inactive); `CCCN1C2CCCC1CC(NC(=O)c1cccc(OC)c1)C2` (centres undefined): 34.7% (active). For `COc1cccc(CNc2nc(NCc3ccccc3OC)nc3ccsc23)c1`, the inhibition is -10.7% (inactive). Next, `CCc1nc2c(OCc3ccc(Cl)cc3Cl)cccn2c1N(C)C(=O)C(C)C`: -7.2% (inactive).
